This is an account of results in PubChem BioAssay (EPA / NIEHS).

Read-out in experiment [1]: Interleukin 2 (IL2), IL2 (gene 3558)
Put plainly: BSK_BT_xIL2: BioMAP Diversity Plus: BT Assay for Interleukin 2 (IL2) Biomarker Activity (AID 2284245). The conditions noted are these: primary human B cells with PBMC. An outline of the steps:
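B cell + PBMC co-culture (human primary), compound added, 24 h incubation; secreted IL-2 measured multiplexed on Luminex xMAP; gain-of-signal fit vs DMSO.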

Read-out in experiment [2]: Basic fibroblast growth factor (bFGF), FGF2 (gene 2247)
Briefly: BSK_MyoF_bFGF: BioMAP Diversity Plus: MyoF Assay for Basic fibroblast growth factor (bFGF) Biomarker Activity (AID 2284246). The conditions noted are these: primary human lung fibroblasts. An outline of the steps:
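ELISA-measured bFGF level serves as the read-out, taken 24 h after chemical dosing of human lung fibroblasts. Values represent signal gain over the DMSO negative control.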

Read-out in experiment [3]: Collagen IV, COL4A1 (gene 1282)
Briefly: BSK_MyoF_CollagenIV: BioMAP Diversity Plus: MyoF Assay for Collagen IV Biomarker Activity (AID 2284247). The conditions noted are these: primary human lung fibroblasts. An outline of the steps: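 Steps: dose human lung fibroblasts; culture 24 h; quantify Collagen IV by ELISA; fit increase versus DMSO control. Parallel SRB total-protein staining (0.1% SRB after 10% TCA fixation, 560 nm) tracks overt cytotoxicity.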

Read-out in experiment [4]: Plasminogen activator inhibitor-1 (PAI1), SERPINE1 (gene 5054)
Briefly: BSK_MyoF_PAI1: BioMAP Diversity Plus: MyoF Assay for Plasminogen activator inhibitor-1 (PAI1) Biomarker Activity (AID 2284256).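 Note: PAI-1 read 24 h after compound addition.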 The conditions noted are these: primary human lung fibroblasts. An outline of the steps:
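Primary human lung fibroblasts treated with chemical for 24 h; PAI-1 levels quantified by ELISA relative to DMSO. Cytotoxicity was assessed in parallel cultures by SRB total-protein staining (0.1% SRB after 10% TCA fixation, 560 nm).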

Read-out in experiment [5]: Interleukin-8 (IL8), CXCL8 (gene 3576)
Put plainly: BSK_MyoF_IL8: BioMAP Diversity Plus: MyoF Assay for Interleukin-8 (IL8) Biomarker Activity (AID 2284261). The conditions noted are these: primary human lung fibroblasts. An outline of the steps:
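Human lung fibroblast (MyoF system) cultures dosed for 24 h, then IL-8 measured by ELISA. Response taken relative to DMSO; parallel SRB total-protein staining for cytotoxicity.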

Read-out in experiment [6]: Decorin, DCN (gene 1634)
Briefly: BSK_MyoF_Decorin: BioMAP Diversity Plus: MyoF Assay for Decorin Biomarker Activity (AID 2284265). As to conditions: primary human lung fibroblasts. An outline of the steps:
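Human lung fibroblast cultures were dosed for 24 h, and decorin was then measured by ELISA. Parallel cultures were stained with sulforhodamine B for total protein as a cytotoxicity check. Gain of signal was fitted relative to DMSO.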

A short description of experiment [7]: BSK_MyoF_SRB: Viability Assessment in the BioMAP Diversity Plus: MyoF Assay (AID 2284267).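 Note: total protein by SRB absorbance in parallel cultures as cytotoxicity measure.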 As to conditions: primary human lung fibroblasts. An outline of the steps:
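Read-out is SRB absorbance at 560 nm, reflecting total protein in parallel lung fibroblast cultures harvested 24 h after compound addition. Cells were TCA-fixed (10%) and stained with 0.1% SRB; activity is referenced to DMSO.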

Read-out in experiment [8]: Matrix Metallopeptidase 1 (MMP1), MMP1 (gene 4312)
Put plainly: BSK_MyoF_MMP1: BioMAP Diversity Plus: MyoF Assay for Matrix Metallopeptidase 1 (MMP1) Biomarker Activity (AID 2284268). As to conditions: primary human lung fibroblasts. An outline of the steps: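 Human lung fibroblast primary cells; MMP1 measured by ELISA 24 h after dosing, fitted in the positive direction relative to DMSO. Parallel SRB staining (0.1%, after 10% TCA fixation, 560 nm) assesses overt cytotoxicity.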

Read-out in experiment [9]: Monokine induced gamma interferon (MIG), CXCL9 (gene 4283)
Put plainly: BSK_KF3CT_MIG: BioMAP Diversity Plus: KF3CT Assay for Monokine induced gamma interferon (MIG) Biomarker Activity (AID 2284248). As to conditions: primary human keratinocytes with fibroblasts. An outline of the steps:
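Human keratinocyte–foreskin fibroblast co-culture; MIG measured by ELISA 24 h after chemical dosing, fitted upward versus DMSO. Cytotoxicity was assessed in parallel cultures by SRB total-protein staining read at 560 nm.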

Read-out in experiment [10]: Vascular cell adhesion molecule 1 (VCAM1), VCAM1 (gene 7412)
Put plainly: BSK_BF4T_VCAM1: BioMAP Diversity Plus: BF4T Assay for Vascular cell adhesion molecule 1 (VCAM1) Biomarker Activity (AID 2284249). The conditions noted are these: primary human bronchial epithelial cells with fibroblasts. An outline of the steps: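 Human bronchial epithelial cell and dermal fibroblast co-culture exposed 24 h. VCAM-1 measured by ELISA; parallel SRB total-protein staining for cytotoxicity. Fitted in positive direction relative to DMSO.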

Read-out in experiment [11]: Collagen I, COL1A1 (gene 1277)
Briefly: BSK_hDFCGF_CollagenI: BioMAP Diversity Plus: hDFCGF Assay for Collagen I Biomarker Activity (AID 2284250). As to conditions: primary human foreskin fibroblasts. An outline of the steps: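 Human skin primary fibroblasts dosed with test chemical, harvested at 24 h, Collagen I quantified by ELISA; parallel SRB staining (0.1% SRB after 10% TCA fixation, 560 nm) tracked cytotoxicity.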

Read-out in experiment [12]: Interferon-inducible T-cell alpha chemoattractant (ITAC), CXCL11 (gene 6373)
Briefly: BSK_hDFCGF_ITAC: BioMAP Diversity Plus: hDFCGF Assay for Interferon-inducible T-cell alpha chemoattractant (ITAC) Biomarker Activity (AID 2284251). As to conditions: primary human foreskin fibroblasts. An outline of the steps:
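ELISA readout of I-TAC after 24 h chemical exposure; human dermal foreskin fibroblast primary cells. Positive-direction fitting vs DMSO baseline. Parallel SRB total-protein staining (0.1% SRB after 10% TCA fixation, 560 nm) flags cytotoxicity.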

Read-out in experiment [13]: Plasminogen activator inhibitor-1 (PAI1), SERPINE1 (gene 5054)
Put plainly: BSK_KF3CT_PAI1: BioMAP Diversity Plus: KF3CT Assay for Plasminogen activator inhibitor-1 (PAI1) Biomarker Activity (AID 2284252). The conditions noted are these: primary human keratinocytes with fibroblasts. An outline of the steps: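 ELISA read-out of PAI-1 taken 24 h after chemical treatment of a human skin primary co-culture of keratinocytes and foreskin fibroblasts. Increases over DMSO-treated wells defined activity.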

Read-out in experiment [14]: Interleukin-8 (IL8), CXCL8 (gene 3576)
Briefly: BSK_KF3CT_IL8: BioMAP Diversity Plus: KF3CT Assay for Interleukin-8 (IL8) Biomarker Activity (AID 2284254). The conditions noted are these: primary human keratinocytes with fibroblasts. An outline of the steps: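 Human keratinocyte/foreskin fibroblast co-culture dosed 24 h; IL-8 measured by ELISA relative to DMSO. Parallel cultures stained with SRB for total protein to flag cytotoxicity.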

Read-out in experiment [15]: Macrophage Inflammatory Protein-1 Alpha (MIP1a), CCL3 (gene 6348)
Briefly: BSK_IMphg_MIP1a: BioMAP Diversity Plus: IMphg Assay for Macrophage Inflammatory Protein-1 Alpha (MIP1a) Biomarker Activity (AID 2284255). The conditions noted are these: primary human endothelial cells with macrophages. An outline of the steps: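 Co-culture of human venular endothelial cells and macrophages exposed to compounds for 24 h; MIP-1a measured by ELISA relative to DMSO. Cytotoxicity assessed in parallel cultures by sulforhodamine B total-protein staining at 560 nm.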

Read-out in experiment [16]: CD69, CD69 (gene 969)
Put plainly: BSK_IMphg_CD69: BioMAP Diversity Plus: IMphg Assay for CD69 Biomarker Activity (AID 2284257). As to conditions: primary human endothelial cells with macrophages. An outline of the steps: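 Human venular endothelial cells co-cultured with macrophages; CD69 quantified by ELISA 24 h after compound addition. Activity fitted in the positive direction relative to DMSO baseline; cytotoxicity tracked in parallel cultures via SRB total-protein staining.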

Read-out in experiment [17]: Eotaxin 3, CCL26 (gene 10344)
Briefly: BSK_BF4T_Eotaxin3: BioMAP Diversity Plus: BF4T Assay for Eotaxin 3 Biomarker Activity (AID 2284258). The conditions noted are these: primary human bronchial epithelial cells with fibroblasts. An outline of the steps:
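Co-culture of human bronchial epithelial cells and dermal fibroblasts, exposed to chemicals for 24 h versus DMSO. Eotaxin-3 quantified by ELISA; cytotoxicity checked in parallel cultures by sulforhodamine B total-protein staining.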

Read-out in experiment [18]: Monocyte Chemoattractant Protein-1 (MCP1), CCL2 (gene 6347)
Briefly: BSK_BF4T_MCP1: BioMAP Diversity Plus: BF4T Assay for Monocyte Chemoattractant Protein-1 (MCP1) Biomarker Activity (AID 2284259). The conditions noted are these: primary human bronchial epithelial cells with fibroblasts. An outline of the steps: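 Co-culture of bronchial epithelial cells and dermal fibroblasts dosed with chemical; MCP-1 measured by ELISA 24 h later. Activity fitted in positive direction versus DMSO; cytotoxicity checked by SRB staining in parallel cultures.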

Read-out in experiment [19]: CD90, THY1 (gene 7070)
Put plainly: BSK_BF4T_CD90: BioMAP Diversity Plus: BF4T Assay for CD90 Biomarker Activity (AID 2284262). As to conditions: primary human bronchial epithelial cells with fibroblasts. An outline of the steps: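 Co-culture of human bronchial epithelial cells and dermal fibroblasts, 24 h compound exposure. Cell-surface CD90 measured by ELISA relative to DMSO; parallel SRB total-protein staining for cytotoxicity.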

Read-out in experiment [20]: KRT18 (gene 3875)
Briefly: BSK_BF4T_Keratin818: BioMAP Diversity Plus: BF4T Assay for Keratin 818 Biomarker Activity (AID 2284266). The conditions noted are these: primary human bronchial epithelial cells with fibroblasts. An outline of the steps: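 Co-culture of human bronchial epithelial cells and dermal fibroblasts, chemical exposure 24 h. Keratin 8/18 measured by ELISA; positive-direction fit vs DMSO. SRB total protein run in parallel cultures for cytotoxicity.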

“And” between values parts separate entries of the source, which are not always exact repeats. Equal values may be shown once. The source made the active and inactive calls. Rule for the calls: active = hit-call score of the fitted dose curve at least 0.9, where 1 is the maximum; inactive = score below 0.9.

As a reminder, the AC50 is the midpoint of the concentration-response curve, whichever way the signal moves. Regarding `O=P(OCC(Br)CBr)(OCC(Br)CBr)OCC(Br)CBr` (stereo unspecified), the AC50 in experiment [1] is 27.7 µM (active); in experiment [8], 25.9 µM (active). The result in [2], in [3], in [4], in experiment [5], in [6] and in experiment [7] was inactive.

As for `OCC(F)(F)OC(F)(F)C(F)(F)OC(F)(F)C(F)(F)OC(F)(F)CO`, the result in experiment [1], in [2], in [3], in experiment [9], in experiment [10] and in experiment [11] was inactive. The result in experiment [13], in experiment [14], in [15], in [4], in experiment [16] and in experiment [17] was inactive. Moreover, the outcome in [5], in experiment [19], in [6], in experiment [20], in experiment [7] and in experiment [8] was inactive. The AC50 was 23 µM (active) and 22.1 µM (active) in experiment [12]; 17.9 µM (active) and 22.2 µM (active) in [18].

Regarding `CCOP(=S)(OCC)SCn1nnc2ccccc2c1=O`, the outcome in [1], in [2], in [3], in [4], in [5] and in [6] was inactive. For the same compound, the result in [7] and in [8] was inactive.

With `O=C(O)C(F)(F)OC(F)(F)C(F)(F)OC(F)(F)C(=O)O`, the outcome in experiment [1], in [2], in experiment [3], in [9], in experiment [10] and in experiment [11] was inactive. Besides, the result in [12], in experiment [13], in experiment [14], in experiment [15], in [4] and in [16] was inactive. Also, the outcome in experiment [17], in experiment [18], in experiment [5], in [19], in [6] and in experiment [20] was inactive. Besides, the outcome in [7] and in experiment [8] was inactive.
